In the library only some 21% were active in any assay of this set; here they are far more common.
Pf growth 96h = Primary qHTS for delayed death inhibitors of the malarial parasite plastid, 96 hour incubation. P. falciparum luciferase reporter growth, 96 h. Potency, µM (highest dose often 28.7 µM), without a hit: at the highest dose activity change, negative = inhibition, usual class: inhibitors. 320,000 compounds, 6.9% hits. AID 504834, 2011; note: potency is the fitted concentration of half-maximal effect; % is set by controls: 0 for no effect and ±100 for the full control effect
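Infected RBCs, 2% Hct / 0.05% parasitemia final; luciferase-reporter P. falciparum; cpd 96 h, 37 C, 5% CO2; luciferase detection reagent; luminescence.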
Pf growth 48h = Primary qHTS for delayed death inhibitors of the malarial parasite plastid, 48 hour incubation; P. falciparum luciferase growth in erythrocytes, 48 h; Potency, µM (top dose mostly 28.7 µM), without a hit: at the highest dose activity change, negative = inhibition, hits mostly inhibitors; 310,000 compounds, 5.9% hits; AID 504832, 2011; note: potency is the fitted concentration of half-maximal effect; % is set by controls: 0 for no effect and ±100 for the full control effect
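Luciferase-expressing parasites in RBCs, 2% Hct / 0.1% parasitemia final; RPMI 1640 + 0.5% Albumax; 37 C, 5% CO2, one generation; luminescence read-out, lower signal = inhibition.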
Shiga toxin inh = A qHTS for Small Molecule Inhibitors of Shiga Toxin; Vero cells, Shiga toxin protein synthesis inhibition reporter; inhibition, % at 38.7 µM; 290,000 compounds, 9.2% hits; AID 2315, 2010; in the data active = inhibition mostly above about 28%, no sharp cut-off; inactive = mostly below about 43%; note: 0% is about no effect
CHX counter = Cycloheximide Counterscreen for Small Molecule Inhibitors of Shiga Toxin | cell reporter, cycloheximide protein synthesis inhibition counterscreen | max response, % | 300,000 compounds, 12% hits | AID 2314, 2010; in the data active = max response mostly above about 13%, no sharp cut-off; inactive = mostly below about 14%; note: read at 38.3 µM for the half of the compounds with a filed dose; 0% is about no effect
NS1 function inh = qHTS Assay for Inhibitors of Influenza NS1 Protein Function; Potency, µM (titrated, usually from 46.1 µM), without a hit: at the top dose activity, positive = more growth; 270,000 compounds, 0.4% hits; calls by dose curve; note: potency is the fitted concentration of half-maximal effect; actives are rising curves; nearly all actives have a fitted effect of over 50% in size
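Compounds were scored for reversing the slow growth caused by influenza A NS1 in S. cerevisiae, measured by optical density at 600 nm. Assay medium contained 2% galactose at pH 6.0; NS1-free yeast of the same strain were the positive control.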
Starred values were filed as active, the others as inactive; [ ] = remark or other dose. Unless noted, calls come from the whole dose curve; as a rule, active = well fitted inhibition curve with a large enough effect; inconclusive = small, poorly fitted or top-dose-only effect, or another doubt; inactive = no such curve, though single readings can be large or run the other way.

Results for Nc1nnc(-c2ccccc2)s1 ?
Pf growth 48h: 19.3%; Shiga toxin inh: 10.0; CHX counter: 6.3; NS1 function inh: -8.4%

Results for CC(C)(C)OC(=O)[C@H](CCCCN)NC(=O)c1nc[nH]c1C(=O)NCCCCCN ?
Pf growth 96h: 23.0%; Pf growth 48h: -17.5%

How did C=CCNCc1cccn1-c1ccccc1 do in these assays?
Pf growth 96h: inconclusive; Pf growth 48h: 0.8%; Shiga toxin inh: -7.3; CHX counter: -2.7; NS1 function inh: 1.0%

Results for Cc1cc(C)n(-c2ccc(C(=O)Nc3cccc(S(=O)(=O)N4CCCC4)c3)cc2)n1 ?
Pf growth 96h: 10.4µM*; Pf growth 48h: -31.8%; Shiga toxin inh: -12.9; CHX counter: -1.0

What do the screens show for `Cc1ccccc1Cn1c2ccccc2c2cnn(CC(=O)NCCCN3CCN(C)CC3)c(=O)c21`?
Pf growth 96h: inconclusive; Pf growth 48h: inconclusive; Shiga toxin inh: 1.2; CHX counter: -9.6; NS1 function inh: 14.4%

How did O=C(O)c1ccccc1C(=O)c1ccc(N2CCCC2)c([N+](=O)[O-])c1 do in these assays?
Pf growth 96h: 11.7µM*; Pf growth 48h: -5.7%[1.15 µM]; Shiga toxin inh: 1.2; CHX counter: -1.7; NS1 function inh: 6.3%

What do the screens show for `O=C(Nc1cc2c(cc1Br)OCCCO2)c1cccnc1`?
Pf growth 96h: -11.8%; Pf growth 48h: 7.4%; Shiga toxin inh: 84.0*; CHX counter: 38.2*; NS1 function inh: 25.1%

What do the screens show for `COc1ccc(NC(=O)c2oc3ccccc3c2NC(=O)c2ccco2)cc1`?
Pf growth 96h: 0.5%; Pf growth 48h: inconclusive; Shiga toxin inh: 35.1*; CHX counter: 47.2*; NS1 function inh: -37.7%

Results for O=C(OCC(=O)N1CCC(Cc2ccccc2)CC1)c1ccccc1NCCO ?
Pf growth 96h: -2.9%; Pf growth 48h: -13.4%

How did COc1ccc(C(=O)Cn2c(C(=O)/C=C/c3ccccc3)nc3ccccc32)cc1 do in these assays?
Pf growth 48h: 10.4µM*; Shiga toxin inh: -9.7; CHX counter: 6.2; NS1 function inh: inconclusive

Results for CCCC(C)NC(=O)CSc1nc2ccc(C)cc2[nH]1 (stereo not drawn) ?
Pf growth 96h: 6.9%; Pf growth 48h: -13.6%; Shiga toxin inh: 11.2; CHX counter: -1.1

Results for Cc1c(C=O)c2ccccn2c1C(=O)c1cccs1 ?
Pf growth 96h: 0.8%; Pf growth 48h: inconclusive; Shiga toxin inh: -8.4; CHX counter: 3.1

What do the screens show for `O=C(/C=C/c1ccc2c(c1)OCO2)NCCSCc1c(Cl)cccc1Cl`?
Pf growth 96h: 4.5%; Pf growth 48h: 4.4%; Shiga toxin inh: -8.1; CHX counter: 0.6; NS1 function inh: -5.1%

How did COc1ccc(-c2ccc3nnc(SCC(=O)NCC4CCCO4)n3n2)cc1 (stereo not drawn) do in these assays?
Pf growth 96h: inconclusive; Pf growth 48h: -4.9%

How did CC(=O)Nc1c2sscc-2n(C)c1=O do in these assays?
Shiga toxin inh: 35.6*; CHX counter: 47.3*

Results for Cc1nnc(NC(=O)CN2CCN(Cc3ccccc3)CC2)s1 ?
Pf growth 96h: -36.4%; Pf growth 48h: 3.3%; Shiga toxin inh: -9.8; CHX counter: -0.9; NS1 function inh: 7.4%

What do the screens show for `CCC1(CC)Nc2ccccc2C(=O)N1c1ccc(OC)cc1`?
Pf growth 96h: 457.5%; Pf growth 48h: 111.7%; Shiga toxin inh: 35.7*; CHX counter: 33.2*; NS1 function inh: -1.7%

Results for O=C(NC(=S)NCc1ccccc1)C1CCCCC1 ?
Pf growth 96h: inconclusive; Pf growth 48h: inconclusive; Shiga toxin inh: -6.3; CHX counter: 1.2; NS1 function inh: -20.4%

How did CCOC(=O)Cn1c(C)[n+](CC(=O)c2ccccc2)c2ccccc21 do in these assays?
Pf growth 96h: 5.22µM*; Pf growth 48h: inconclusive; Shiga toxin inh: -3.0; CHX counter: -3.7; NS1 function inh: -2.7%
